Test [1] is described as follows: antimalarial activity against Dd2 strain (AID 2302;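 active = growth inhibition above 50% at the single 2 µM test dose, taken to imply half-maximal potency below 2 µM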;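 also: 0% = DMSO untreated growth and 100% = chloroquine plus artemisinin killed control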). The note with it: P. falciparum Dd2 in RBCs, LDH growth readout, 72 h; at 2 µM; active compounds read high.
Test [2] can be described thus: human hepatoma cell viability loss – ATP luminescence, cytotoxicity control for P. falciparum antimalarial project, primary screen (AID 2303;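 active = inhibition above 50%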;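 also: 0% = DMSO wells and 100% = digitonin-killed cells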). The conditions noted are these: HepG2 viability, 24-48 h, at 10 µM, active compounds read high.
The target in test [3] is L-lactate dehydrogenase (Plasmodium falciparum (isolate CDC / Honduras)) (UniProt Q27743). Put plainly: PfLDH activity inhibition – cell lysate, 3D7 strain, counter-screen for P. falciparum growth inhibition project (AID 2304).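 Also: 0% = vehicle and 100% = reference inhibitor.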 The note with it: P. falciparum 3D7 crude extract, LDH APAD/NBT absorbance; at 2 µM; active compounds read high.
L-lactate dehydrogenase (Plasmodium falciparum (isolate CDC / Honduras)), sequence (Q27743 whole entry, looked up): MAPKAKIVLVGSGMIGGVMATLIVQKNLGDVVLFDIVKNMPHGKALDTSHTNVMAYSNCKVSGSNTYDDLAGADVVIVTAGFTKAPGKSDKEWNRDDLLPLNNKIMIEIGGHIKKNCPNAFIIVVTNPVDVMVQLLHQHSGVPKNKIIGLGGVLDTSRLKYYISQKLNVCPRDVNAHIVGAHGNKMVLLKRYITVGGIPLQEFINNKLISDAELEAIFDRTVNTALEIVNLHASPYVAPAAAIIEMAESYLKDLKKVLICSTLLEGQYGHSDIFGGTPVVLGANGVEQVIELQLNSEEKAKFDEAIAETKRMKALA
Test [4] can be described thus: inhibition of 3D7 malaria parasite growth – strain 3D7 (AID 2306).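 Also: 0% = DMSO wells and 100% = chloroquine plus artemisinin control wells.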 The note with it: P. falciparum 3D7 erythrocytic growth, LDH absorbance, 72 h; at 2 µM; active compounds read high.
Test [5] concerns the target Calcium-dependent protein kinase 1 (Plasmodium falciparum (isolate 3D7)) (UniProt P62344). Put plainly: PfCDPK1 kinase inhibitors, biochemical, TCAMS library (AID 1159585; cut-off not given, nearly all actives have IC50 up to about 0.98 µM;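 also: inhibitors leave more ATP so luminescence rises with inhibition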). The note with it: recombinant PfCDPK1, Kinase-Glo ATP depletion luminescence.
Test [6] deals with Plasmodium falciparum protein kinase 6 (PK6, PF3D7_1337100) (UniProt Q8IDW1). Put plainly: PfPK6 kinase inhibitors, biochemical, TCAMS library (AID 1159586). The note with it: recombinant PfPK6, Kinase-Glo ATP depletion luminescence.
Plasmodium falciparum protein kinase 6 (PK6, PF3D7_1337100), sequence (Q8IDW1 1-305): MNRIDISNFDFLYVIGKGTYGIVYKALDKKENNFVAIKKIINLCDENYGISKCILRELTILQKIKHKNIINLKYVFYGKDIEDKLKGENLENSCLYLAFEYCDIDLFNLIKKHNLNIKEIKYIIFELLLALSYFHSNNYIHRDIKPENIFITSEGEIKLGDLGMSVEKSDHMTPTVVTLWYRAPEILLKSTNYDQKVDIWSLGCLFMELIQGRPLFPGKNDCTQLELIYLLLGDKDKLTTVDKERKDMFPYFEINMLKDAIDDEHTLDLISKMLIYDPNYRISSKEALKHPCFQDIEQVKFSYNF
Test [7] has as its target Protein kinase 7 (PK7), Plasmodium falciparum 3D7 (PF3D7_0213400) (UniProt Q7YTF7). Put plainly: inhibition of Plasmodium PK7 catalytic activity – biochemical, TCAMS antimalarial set, Kinase-Glo luminescence (AID 1159587). The note with it: recombinant PfPK7, Kinase-Glo ATP depletion luminescence.
The target of test [8] is Calcium-dependent protein kinase 4 (Plasmodium falciparum (isolate 3D7)) (UniProt Q8IBS5). As to the kind of experiment: PfCDPK4 kinase inhibitors, biochemical, TCAMS library (AID 1159588; cut-off not given, nearly all actives have IC50 up to about 0.91 µM). The conditions noted are these: recombinant PfCDPK4, Kinase-Glo ATP depletion luminescence.
Calcium-dependent protein kinase 4 (Plasmodium falciparum (isolate 3D7)), sequence (Q8IBS5 whole entry, looked up): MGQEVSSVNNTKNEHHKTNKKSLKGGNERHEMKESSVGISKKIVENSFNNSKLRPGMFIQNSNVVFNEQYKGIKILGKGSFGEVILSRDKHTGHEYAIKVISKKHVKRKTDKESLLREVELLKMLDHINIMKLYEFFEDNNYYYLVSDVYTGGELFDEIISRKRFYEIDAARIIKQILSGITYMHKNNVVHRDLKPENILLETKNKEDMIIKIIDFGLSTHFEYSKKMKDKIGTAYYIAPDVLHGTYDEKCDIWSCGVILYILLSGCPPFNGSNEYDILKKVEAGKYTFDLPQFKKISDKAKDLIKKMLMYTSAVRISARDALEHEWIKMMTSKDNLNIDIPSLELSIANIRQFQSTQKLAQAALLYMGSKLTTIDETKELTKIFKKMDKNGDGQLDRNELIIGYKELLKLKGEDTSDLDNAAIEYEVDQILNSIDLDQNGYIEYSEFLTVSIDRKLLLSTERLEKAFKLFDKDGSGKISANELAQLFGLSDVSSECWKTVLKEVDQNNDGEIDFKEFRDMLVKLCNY

Unmarked numbers belong to inactive results. For some of these results: Potency and affinity values are given separately. The source made the active and inactive calls. Unless noted, no rule for the calls is given here.

The values below come from PubChem BioAssay.

Calcium-dependent protein kinase 1 (Plasmodium falciparum (isolate 3D7)), sequence (P62344 whole entry, looked up): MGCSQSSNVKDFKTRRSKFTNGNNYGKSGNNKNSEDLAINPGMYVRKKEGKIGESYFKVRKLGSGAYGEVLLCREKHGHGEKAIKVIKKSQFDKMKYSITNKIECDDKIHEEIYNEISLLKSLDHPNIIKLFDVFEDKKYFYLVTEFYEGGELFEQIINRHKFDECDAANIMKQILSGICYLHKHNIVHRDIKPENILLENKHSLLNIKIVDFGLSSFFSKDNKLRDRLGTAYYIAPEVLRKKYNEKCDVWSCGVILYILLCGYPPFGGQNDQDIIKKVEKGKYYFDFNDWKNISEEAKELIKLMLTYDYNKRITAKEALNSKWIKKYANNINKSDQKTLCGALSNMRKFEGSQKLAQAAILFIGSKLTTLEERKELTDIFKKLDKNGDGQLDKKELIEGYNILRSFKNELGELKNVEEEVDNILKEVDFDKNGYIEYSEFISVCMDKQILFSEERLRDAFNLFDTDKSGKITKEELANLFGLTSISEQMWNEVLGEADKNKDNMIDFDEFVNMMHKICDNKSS
Protein kinase 7 (PK7), Plasmodium falciparum 3D7 (PF3D7_0213400), sequence (Q7YTF7 1-343): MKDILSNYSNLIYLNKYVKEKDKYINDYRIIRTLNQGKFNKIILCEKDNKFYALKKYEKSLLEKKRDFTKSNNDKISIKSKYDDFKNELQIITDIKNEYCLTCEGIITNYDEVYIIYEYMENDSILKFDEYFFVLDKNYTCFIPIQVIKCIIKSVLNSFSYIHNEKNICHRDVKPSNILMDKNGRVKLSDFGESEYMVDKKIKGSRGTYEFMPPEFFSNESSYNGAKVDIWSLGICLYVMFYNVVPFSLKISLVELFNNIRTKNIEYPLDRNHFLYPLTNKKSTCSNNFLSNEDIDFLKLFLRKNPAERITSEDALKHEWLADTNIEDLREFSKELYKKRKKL

`Cc1ccc(C)c2sc(N(CCCn3ccnc3)C(=O)c3ccco3)nc12`: the growth inhibition in test [1] was 63% (active); in test [4], 96% (active). Also, the inhibition in test [2] is 28%; in test [3] it was 0%. Moreover, the result in test [5], in test [6], in test [7] and in test [8] was inactive.

As for `CCOc1cccc(C(=O)Nc2cccc(CN3CCCN(Cc4ccc(O)cc4)CC3)c2)c1`, the growth inhibition in test [1] was 31%; in test [4], 91% (active). For the same molecule, the inhibition in test [2] was 23%; in test [3], 1%. Moreover, the result in test [5], in test [6], in test [7] and in test [8] was inactive.

Turning to `O=C(C=Cc1cccs1)N(CCCn1ccnc1)c1nc2ccc(F)cc2s1`, the growth inhibition in test [1] is 28%; in test [4], 98% (active). In addition, the inhibition in test [2] and in test [3] was -1% throughout. In addition, the outcome in test [5], in test [6], in test [7] and in test [8] was inactive.

For the molecule `CC(C)c1ccc(NC(=O)NCCCC2CCCN(CCCCCNC(=O)/C=C/c3ccc(Cl)c(Cl)c3)C2)cc1` (stereo not given), the growth inhibition in test [1] was 42%; in test [4], 90% (active). Moreover, the inhibition is 25% in test [2] and -2% in test [3]. The result in test [5], in test [6], in test [7] and in test [8] was inactive.

As for `CN1CCN(c2ccnc3ccc(NC(=O)Nc4ccc(-c5ccccc5)cc4)cc23)CC1`, the results for the growth inhibition in test [1] and in test [4] were 41% and 99% (active), respectively. Moreover, the inhibition in test [2] is -10%; in test [3], -7%. Moreover, the result in test [5], in test [6], in test [7] and in test [8] was inactive.

`CCCCCCNC(=O)C1Cc2c([nH]c3ccccc23)C2(CCN(CCc3ccccc3)CC2)N1` (stereo not given): the figures for the growth inhibition in test [1] and in test [4] were 34% and 96% (active), respectively. Also, the figures for the inhibition in test [2] and in test [3] were 41% and 4%, respectively. The result in test [5], in test [6], in test [7] and in test [8] was inactive.

On to `O=C1COC2(CN1CC1CCN(Cc3ccc(O)c(Cl)c3)C1)c1ccccc1-c1ccccc12` (stereo not given), for which the growth inhibition was 50% (active) in test [1] and 93% (active) in test [4]. Moreover, the inhibition was 6% in test [2] and 1% in test [3]. The result in test [5], in test [6], in test [7] and in test [8] was inactive.

Regarding `CN(C)CCCOc1ccc(-c2csc(NC(N)=NCc3ccccc3)n2)cc1`, the growth inhibition in test [1] was 97% (active); in test [4] it was 100% (active). Besides, the values for the inhibition in test [2] and in test [3] were 57% (active) and 5%, respectively. For the same molecule, the outcome in test [5], in test [6], in test [7] and in test [8] was inactive.

For the molecule `O=C(NCCNc1ccnc2cc(Cl)ccc12)c1ccccc1F`, the growth inhibition in test [1] was 98% (active); in test [4], 99% (active). In addition, the inhibition was 30% in test [2] and 0% in test [3]. Further, the result in test [5], in test [6], in test [7] and in test [8] was inactive.

With `CCOC(=O)c1ccc(NC(=O)Nc2ccc(-c3ccc(-c4nc5ccc(C(F)(F)F)cc5[nH]4)cc3)cc2)cc1`, the growth inhibition in test [1] was 52% (active); in test [4], 102% (active). For the same molecule, the inhibition is 20% in test [2] and -2% in test [3]. Also, the result in test [5], in test [6], in test [7] and in test [8] was inactive.

On to `CCN(CC)CCCSc1ccc(-c2ccc(SCCCN(CC)CC)cc2)cc1`, for which the growth inhibition in test [1] is 30%; in test [4] it was 87% (active). Besides, the inhibition in test [2] was 38%; in test [3], -8%. Besides, the result in test [5], in test [6], in test [7] and in test [8] was inactive.

Turning to `O=C(Nc1cccc(CN2CCCN(CC3CC3)CC2)c1)c1ccc(Cl)c(Cl)c1`, the growth inhibition is 5% in test [1] and 92% (active) in test [4]. Also, the inhibition was 13% in test [2] and 4% in test [3]. In addition, the result in test [5], in test [6], in test [7] and in test [8] was inactive.

Take `CCCC1(NC[C@@H](O)[C@H](Cc2ccccc2)NC(=O)c2cc(NCC)cc(N3CCCCS3(=O)=O)c2)CCCC1`: the figures for the growth inhibition in test [1] and in test [4] were 97% (active) and 101% (active), respectively. For the same molecule, the inhibition in test [2] was -1%; in test [3], -5%. In addition, the result in test [5], in test [6], in test [7] and in test [8] was inactive.

As to `O=C(NC1CCCCC1)N(CCCn1ccnc1)Cc1csc(-c2ccc(CNCc3ccccc3)cc2)n1`, the growth inhibition in test [1] is 48%; in test [4], 97% (active). For the same molecule, the results for the inhibition in test [2] and in test [3] were 5% and 0%, respectively. Besides, the result in test [5], in test [6], in test [7] and in test [8] was inactive.

Consider `O=C(Nc1ccc2c(c1)CCNCC2)Nc1ccc2ccccc2c1`, for which the growth inhibition is 23% in test [1] and 84% (active) in test [4]. Also, the inhibition in test [2] is -6%; in test [3] it was -1%. Besides, the outcome in test [5], in test [6], in test [7] and in test [8] was inactive.

As to `c1ccc(-c2cc(NCCNc3cc(-c4ccccc4)nc4ccccc34)c3ccccc3n2)cc1`, the growth inhibition was 11% in test [1] and 99% (active) in test [4]. In addition, the figures for the inhibition in test [2] and in test [3] were -2% and 0%, respectively. The result in test [5], in test [6], in test [7] and in test [8] was inactive.

Regarding `COC(=O)CCCCOc1cc(Cc2cnc(N)nc2N)cc(OC)c1OC`, the growth inhibition is -1% in test [1] and 97% (active) in test [4]. Besides, the inhibition in test [2] is -10%; in test [3], -3%. Further, the result in test [5], in test [6], in test [7] and in test [8] was inactive.

As for `O=C(c1cc(C(=O)NC2CCCCC2)c(=O)n(C2CCCCC2)c1)c1cc(F)ccc1O`, the figures for the growth inhibition in test [1] and in test [4] were 98% (active) and 99% (active), respectively. The inhibition was 22% in test [2] and -2% in test [3]. Moreover, the outcome in test [5], in test [6], in test [7] and in test [8] was inactive.

As to `CC(C)(C)C1CCC(CC2=C(C(=O)O)c3ccccc3C2=O)CC1` (stereo not given), the growth inhibition in test [1] is 56% (active); in test [4], 91% (active). In addition, the inhibition in test [2] was -4%; in test [3], -1%. Besides, the outcome in test [5], in test [6], in test [7] and in test [8] was inactive.

Take `Fc1ccc2nc(-c3cccc(-c4ccc(CNCCc5ccncc5)cc4)c3)[nH]c2c1`: the growth inhibition in test [1] is 100% (active); in test [4], 99% (active). The inhibition was 44% in test [2] and 4% in test [3]. The outcome in test [5], in test [6], in test [7] and in test [8] was inactive.
